Where “and” joins values, the source holds several entries; their conditions need not be identical. Equal entries are not always repeated. Compounds without any hit were thinned out: in the full panel of roughly 83,000, 20% have a hit.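 Testing used 96-well plates and a 48-hour single-concentration exposure. Example: -40 means 40% of the starting cells died.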 Values without a mark were called inactive. Calls of active or inactive are those of the source. Rule for the calls: active = growth percent below 10; inactive = the rest.
test system: HL-60(TB) leukemia; test: NCI-60 one-dose screen, 48 h (100 = growth as untreated, 0 = no growth, -100 = all killed); conditions: 10 µM unless noted

SMILES	growth
CC(=O)OCC(=O)[C@@]1(O)CC[C@H]2[C@@H]3CCC4=CC(=O)CC[C@]4(C)[C@@]3(F)[C@@H](O)C[C@@]21C	98.2%
COc1ccc(/C=C/C(=C/c2c(O)[nH]c3cc(Br)ccc23)N=O)cc1	119%
CCOC(=O)C(N)Cc1cc(I)c(O)c(I)c1 (stereo not given)	99.9% and 132%
CNc1ccc(Cl)cc1S(=O)(=O)c1ccccc1[N+](=O)[O-]	65.3% and 79.9%
COC(=O)[C@@H](CCCCNC(=O)[C@]12CCC(C)(C)C[C@@H]1C1=CC[C@@H]3[C@@]4(C)C/C(=C/c5ccco5)C(=O)C(C)(C)[C@@H]4CC[C@@]3(C)[C@]1(C)CC2)NC(=O)[C@]12CCC(C)(C)C[C@@H]1C1=CC[C@@H]3[C@@]4(C)C/C(=C/c5ccco5)C(=O)C(C)(C)[C@@H]4CC[C@@]3(C)[C@]1(C)CC2	114%
C[C@]12CCC(=O)C[C@H]1CC[C@@H]1[C@@H]2CC[C@@]2(C)[C@H]1CC[C@]2(O)C(=O)CO	126%
CCN(CC)CCCOc1ccc2c(c1)O/C(=C\c1cccc(OC)c1)C2=O	97.4%
COc1cccc(-c2nn(-c3ccccc3)cc2-c2ccnc(NCCNS(=O)(=O)c3cccc(F)c3)c2)c1	5.83% (active)
Oc1cccnc1CN1CCOCC1	94% and 88.5%
COc1ccc(-c2cc(-c3cc4ccccc4oc3=O)n(-c3ccccc3)n2)cc1	91.6%

Reference: PubChem BioAssay (NCI)
